TMEM16A inh: TMEM16A chloride channel inhibitors, primary screen, cell-based, HTS; HEK293 TMEM16A/YFP iodide influx fluorescence, ionomycin; normalized B-score (activity score, 25-100; higher = stronger inhibition) at 10 µM; 1.2% of 310,000 active;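 active = ratio plate-corrected score three or more library SD toward inhibition, starting fluorescence score within five deviations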;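 also: score derived from kinetic fluorescence span divided by baseline fluorescence per well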
CHT PAM: CHT positive allosteric modulators, primary screen, cell-based, membrane potential dye, choline EC20 | High affinity choline transporter 1 (Homo sapiens), Q9GZV3 | CHT-expressing cells; active compounds read high; LV-AA mutant CHT in HEK293 cells | B-score at 10 µM | 0.49% of 310,000 active | AID 488977, 2010;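 active = initial fluorescence not abnormally high and integrated response B-score, plate-corrected, over 3 SD above library mean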
CHT inh: inhibitors of human choline transporter CHT | B-score at 10 µM | 0.86% of 310,000 active | High affinity choline transporter 1 (Homo sapiens), Q9GZV3 | AID 488975, 2010 | CHT-expressing cells, membrane potential dye, choline response; active compounds read low;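 active = B-score over 3 SD under the library average, and starting fluorescence ratio not unusually high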;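 also: choline stimulus applied at its EC90 after an EC20 pre-addition; B-score computed on integrated fluorescence ratio after choline addition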
TMEM16A act: TMEM16A chloride channel activators or potentiators, primary screen, cell-based, HTS. 0.3% of 340,000 active. HEK293 TMEM16A/YFP-H148Q/I152L, iodide quench fluorescence; active compounds read low. AID 623877, 2012. B-score at 10 µM;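 active = fluorescence-ratio B-score plate-corrected deviation score at least 3 library SD below zero, with starting fluorescence score within 5 deviations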;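 also: channel opened by trigger with iodide after compound preincubation; score built on the fluorescence ratio of max minus min over baseline; more negative score means more quench and so TMEM16A activation or potentiation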
IDE cell activ: human IDE activators in live cells, primary screen, fluorescence polarization, HEK cells, FAbeta-B substrate; AID 493087, 2011; FAbeta-B cleavage; 0% vehicle, 100% cell-free pure enzyme wells; 0.073% of 340,000 active; activation, % at 5.96 µM; Insulin-degrading enzyme (Homo sapiens), P14735;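 active = activation above the mean of all tested compounds plus 3 SD, set per screening campaign, cut at about 17% in these data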
IDE cell inh: human IDE inhibitors in live cells, primary screen, fluorescence polarization, HEK cells, FAbetaB substrate | Insulin-degrading enzyme (Homo sapiens), P14735 | FAbetaB cleavage | inhibition, % at 5.59 µM | 0.41% of 320,000 active | AID 434962, 2010;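 active = percent inhibition above the average of all tested compounds plus 3 SD, set per screening campaign, cut at about 16% in these data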;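 also: IDE supplied by intact live HEK cells; FP after avidin binding of uncleaved biotin substrate so inhibition keeps polarization high; 0% = DMSO wells and 100% = 60 µM reference IDE inhibitor Ii1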
An asterisk follows results filed as active; i = inactive; nt = no result shown. Most compounds without a hit are left out; they make up all but 2.7% or so of the library.

SMILES	TMEM16A inh	CHT PAM	CHT inh	TMEM16A act	IDE cell activ	IDE cell inh
COc1cccc(CNc2cc(CSc3ccc(Cl)cc3)nc(C)n2)c1	100*	i	i	i	8	8
Cc1[nH]n(-c2ccccc2)c(=O)c1C=Nc1ccc(S(=O)(=O)N=C(N)N)cc1	i	i	i	i	3	8
O=C(CSc1nnc(-c2ccccc2Br)o1)N1CCOCC1	i	i	i	i	-5	0
COc1ccc(CC(=O)NCC2CCCN(Cc3ccc(SC)cc3)C2)cc1 (configuration not stated)	i	i	i	i	1	4
COc1cc(C(=O)N(C)CCOc2ccccc2)ccc1OCC(=O)Nc1cccc(C(F)(F)F)c1	100*	i	i	i	2	-2
O=C(N/N=C/c1c(F)cccc1Cl)C(=O)N1CCCCCC1	i	i	i	i	0	-2
CCC(C)c1ccc(NC(=O)C2=CC=CN3CCS(=O)(=O)N=C23)cc1 (configuration not stated)	nt	nt	nt	i	2	2
COc1ccc2cc(-c3ccccc3F)ncc2c1	nt	nt	nt	i	5	-2
COCCn1c(-c2ccc(SC)cc2)nc2c1c(=O)[nH]c(=O)n2CC(C)C	i	i	i	i	-1	4
Cc1ccc2c(C)c(C(=O)NCCN3CCOC3=O)oc2c1C	i	i	i	i	2	-3
COc1ccc(N2C(=O)c3ccccc3C(C)(C)C2=O)cc1	i	i	i	i	4	7
COC(=O)Nc1nnc(COc2ccccc2)s1	i	i	i	i	nt	-5
O=C(N/N=C/c1cc(Br)c(O)c(Br)c1)c1cc2c(ccc3ccccc32)o1	100*	i	i	i	0	nt
CC(=O)/C(C#N)=C1\NC(=O)C(Cc2ccc(F)cc2)S1 (configuration not stated)	i	i	i	i	-2	-4
CCOC(=O)c1c(NC(=O)c2ccc(C)cc2)sc2c1CC(C)(C)OC2	25*	i	i	i	-5	8
O=[N+]([O-])c1ccc(-c2nn(-c3ccccc3)cc2/C=N/n2c(-c3ccncc3)n[nH]c2=S)cc1	25*	i	i	i	4	1
O=C(NC(=S)Nc1ccc(-c2ccc(CO)o2)cc1)c1cccs1	100*	i	i	i	nt	5
NC(=Nc1ccccc1)Nc1ccccc1	i	i	i	-14*	-1	-2
CCn1cc(C(=O)O)c(=O)c2cc(F)c(N3CCN(C)CC3)cc21	i	6.4*	i	i	3	8
O=C(N/N=C/c1ccccc1)c1ccco1	i	i	i	i	1	1
COc1ccc(C(CNC(=O)c2nn(-c3ccccc3)c(=O)c3ccccc23)N2CCOCC2)cc1 (configuration not stated)	nt	nt	nt	i	5	nt
C[C@H](CO)N1C[C@H](C)[C@@H](CN(C)S(=O)(=O)c2cn(C)cn2)Oc2c(NS(=O)(=O)c3ccc(F)cc3)cccc2C1=O	nt	nt	nt	i	4	1
COc1cc(/C=C2\C(=N)N3N=CSC3=NC2=O)cc(Br)c1OC(=O)c1ccco1	i	i	i	-8.9*	-66	2
Cc1nnc2n(-c3ccccc3)c(=O)c3c4c(sc3n12)COC(C)(C)C4	i	i	i	i	0	4
CC1(C)CC(=O)C2=C(C1)OC(N)=C(C#N)C2c1ccccc1[N+](=O)[O-] (configuration not stated)	i	i	i	-4.6*	-6	15
SMILES	TMEM16A inh	CHT PAM	CHT inh	TMEM16A act	IDE cell activ	IDE cell inh
CCOC(=O)C1CCN(S(=O)(=O)c2cccc(-c3cn4cc(Cl)ccc4n3)c2)CC1	i	i	i	-21*	-3	3
c1ccc(-c2oc3ncnc(NCCCn4ccnc4)c3c2-c2ccccc2)cc1	100*	i	i	i	-7	10
Cc1cccc(OCC(=O)Nc2ccc(C(=O)Nc3ccccc3C(=O)O)cc2)c1C	i	i	-5.6*	i	2	-1
O=C(CSc1ncnc2c1nnn2Cc1ccccc1)NC1CCCC1	i	i	i	i	7	-1
O=C(CCC1N=C2c3ccccc3N=C(SCC(=O)NCC3CCCO3)N2C1=O)NCc1ccc(F)cc1 (configuration not stated)	i	i	i	i	-1	-2
CC(O)[C@H]1CNCCN1CCc1cccc(F)c1 (some centres not stated)	i	i	i	-15*	3	2
CC(C)CCN1C(=O)c2cccc3c(N)ccc(c23)C1=O	i	i	i	i	54*	-22
O=C(NC(C(=O)c1ccccc1)c1ccccc1)c1ccccc1 (configuration not stated)	nt	nt	nt	i	1	nt
COc1ccccc1CNS(=O)(=O)c1ccc(-c2cc(C)no2)cc1	i	6.4*	i	i	-2	10
N#CNC(=Nc1ccccc1)SCc1ccc(C(=O)O)cc1	i	i	i	i	3	1
COCCN1C(=O)/C(=C/c2ccc(OCc3ccc(C(=O)O)cc3)c(OC)c2)SC1=Nc1ccccc1	100*	i	i	i	3	0
COc1ccc(S(=O)(=O)N(Cc2ccc(OC)c(OC)c2)Cc2ccco2)cc1	25*	i	i	i	2	0
COc1cc(CNC2CCCC2)cc(OC)c1OC	i	i	i	i	18*	-2
O=C(Nc1ccc(C(O)(C(F)(F)F)C(F)(F)F)cc1)c1ccc(Cl)c([N+](=O)[O-])c1	100*	i	i	i	8	1
CC1CCN(S(=O)(=O)c2ccc3c(c2)CC(C)N3C(=O)C2CCC2)CC1 (configuration not stated)	25*	i	i	i	-1	-10
CC(=O)c1cccc(NC(=O)c2ccoc2C)c1	i	i	i	i	11	-4
